Source: PubChem BioAssay (National Center for Advancing Translational Sciences (NCATS))
Sm TGR block: S. mansoni TGR enzyme inhibition; Q962Y6; purified TGR, DTNB reduction, TNB absorbance 405 nm; Potency, µM (titrated, usually from 114 µM), usual class: inhibitors; 3% of 360,000 active; note: nearly all actives have a fitted effect of over 60% in size
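Kinetic colorimetric format: TGR-catalysed, NADPH-driven DTNB reduction monitored via TNB absorbance. Enzyme dispensed at 20 nM; compound exposure 15 min at room temperature before reaction start.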
AmpC no deterg: blocks E. coli AmpC beta-lactamase in detergent-free assay; P00811; AmpC nitrocefin hydrolysis, absorbance 480 nm, 0.0001% Triton; 0.52% of 330,000 active; Potency, µM (highest dose often 57.1 µM), usual class: inhibitors; note: nearly all actives have a fitted effect of over 20% in size
Target sequence (P00811 whole entry, looked up): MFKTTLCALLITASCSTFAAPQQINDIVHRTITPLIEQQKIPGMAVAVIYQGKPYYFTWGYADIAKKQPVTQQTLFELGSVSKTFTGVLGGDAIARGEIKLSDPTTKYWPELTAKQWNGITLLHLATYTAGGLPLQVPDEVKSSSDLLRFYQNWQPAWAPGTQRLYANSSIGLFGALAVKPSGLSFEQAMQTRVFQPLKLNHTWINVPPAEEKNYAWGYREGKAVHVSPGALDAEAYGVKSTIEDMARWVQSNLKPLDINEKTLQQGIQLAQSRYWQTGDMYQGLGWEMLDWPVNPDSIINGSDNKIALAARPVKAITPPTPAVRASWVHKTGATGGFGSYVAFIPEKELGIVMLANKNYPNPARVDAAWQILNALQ
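AmpC (5.3 nM in the dispensed reagent) in 20 mM phosphate pH 7.0 with 0.01% (detergent screen) or 0.0001% Triton X-100 was preincubated with compounds for 15 min at room temperature. Nitrocefin was then added from an 800 uM solution, and hydrolysis was followed at 480 nm.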
AMA1-RON2 inh: inhibitors of Plasmodium falciparum AMA1-RON2 interaction | AlphaScreen AMA1-biotinylated RON2 peptide binding | Potency, µM (series often up to 58.2 µM), actives largely listed as inhibitors | 0.2% of 360,000 active | AID 720542; note: nearly all actives have a fitted effect of over 45% in size
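AMA1 (3D7) with his tag at 25 nM final met compounds first, then biotinylated RON2 peptide at 25 nM; detection used donor plus acceptor beads, 10 µg/mL apiece, read by AlphaScreen after 30 min at room temperature.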
AmpC inh detg: blocks E. coli AmpC beta-lactamase in detergent assay; P00811; AmpC hydrolysis of nitrocefin, absorbance 480 nm, 0.01% Triton; Potency, µM (titrated, usually from 114 µM), actives largely listed as inhibitors; 0.041% of 370,000 active; note: nearly all actives have a fitted effect of over 25% in size
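20 mM phosphate pH 7.0 + 0.01% (detergent screen) or 0.0001% Triton X-100; 5.3 nM AmpC reagent; cpd preinc 15 min RT; nitrocefin (800 uM stock) to start; A480 q20 s × 4 min; Activity was normalised to no-enzyme and no-compound control wells.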
FMDV inh: blocks foot and mouth disease virus | FMDV antiviral cell-based qHTS | Potency, µM (titrated, usually from 57.9 µM), most hits filed as inhibitors | 1.2% of 410,000 active; calls by dose curve; tested in HEK293T cells; note: read-out not given here; nearly all actives have a fitted effect of over 45% in size
Numbers stand for hits; n = inactive; u = inconclusive; x = no result shown; [ ] = another dose, or the depositor's remark. Most compounds without a hit are left out; they make up all but 4.1% or so of the library. Unless noted, calls come from the whole dose curve; as a rule, active = well fitted curve in the direction sought with a large enough effect; inconclusive = small, poorly fitted or top-dose-only effect, or another doubt; inactive = no such curve, though single readings can be large; an effect the other way counts as inactive or inconclusive.

SMILES | Sm TGR block | AmpC no deterg | AMA1-RON2 inh | AmpC inh detg | FMDV inh
CN(C)c1ccc(C=c2c3cc([N+](=O)[O-])ccc3n3c2cc(-c2ccccc2)[n+]3C)cc1 | x | x | 8.9µM | x | 32µM
COc1ccc(C(C)=O)cc1COC(=O)c1ccc(S(=O)(=O)N2CCOCC2)cc1 | 18µM | n | n | n | n
COc1cc(=O)n2c(c1C(=O)N(C)C(C)c1ccco1)CCN(C(=O)c1ccc(C(C)=O)cc1)CC2 (stereo not drawn) | x | x | x | x | n
CCN(Cc1ccc(OC)c(F)c1)C(=O)CCl | 11µM | n | n | n | u
CCc1ccc(CNC(=O)C(CC)n2nc(C)c3c(C)n(-c4ccccc4)nc3c2=O)cc1 (stereo not drawn) | n | x | x | n | n
Cc1cc(O)c(C(c2ccc(Cl)cc2)N2CCN(c3ccccc3)CC2)c(=O)n1Cc1ccco1 (stereo not drawn) | 5µM | x | x | n | n
CC(=O)c1cccc(-n2c(CCC(=O)O)ccc2-c2ccc(C)cc2)c1 | 31.6µM | n | n | n | n
CCOc1cc(C(=O)Nc2ccc(C(=O)NCCN(CC)CC)cc2)ccc1OCC(=O)N1CCOCC1 | 35µM | n | n | u | n
CC(=O)OCCNc1cc(N2CCN(C)CC2)c2noc3c2c1C(=O)c1ccccc1-3 | n | n | u | u | u
COc1ccc(OCC(=O)O/N=C(\N)c2ccc(OC)cc2)cc1 | n | n | n | n | n
Cc1ccc(CN2CCNC(=O)C2CC(=O)NC2CCCCCC2)o1 (stereo not drawn) | u | n | n | n | n
COc1ccc(-c2nc3ccc(NS(C)(=O)=O)cc3o2)cc1 | n | x | x | n | n
CNC(=S)N/N=C/c1ccc(-c2ccc(Cl)c([N+](=O)[O-])c2)o1 | n | n | n | n | n
CCC(=O)N1c2ccccc2CC1C(=O)NCCc1ccccc1Cl (stereo not drawn) | n | x | x | n | n
O=C(Nc1nc(-c2ccccc2)cs1)C1c2ccccc2Oc2ccccc21 | n | 0.18µM | n | n | u
CN1CCc2c(sc3nc(SCC(N)=O)n(-c4ccccc4)c(=O)c23)C1 | u | n | n | n | n
Cc1ccc(CN2CCc3nnc(C(C)NC(=O)c4cc(F)ccc4F)n3CC2)o1 (stereo not drawn) | x | x | x | x | n
O=C(CCn1c(=O)oc2ccccc21)n1c(=O)oc2ccccc21 | 15.8µM | n | n | n | n
COc1ccccc1NC(=O)/C(C#N)=C/c1cccnc1 | n | n | n | u | n
COc1ccc(N(CC(=O)NCc2ccc(Cl)cc2)S(=O)(=O)c2c(C)nn(C)c2C)cc1 | n | n | n | n | n
COc1ccc(CNc2cc(-c3ccccc3C)ncn2)c(OC)c1 | x | x | x | x | n
Oc1c(Br)cc(Cl)cc1C=Nc1ccccc1Br | 22µM | n | n[2.32 µM] | u | n
c1ccc(Cc2noc(CN3CCCN(C4Cc5ccccc5C4)CC3)n2)cc1 | 25µM | n | n | n | n
CCn1c(SCC(=O)N2CCc3ccccc32)nnc1-c1ccco1 | n | n | n | n | n
CCOC(=O)c1ccc(N2C(=O)CC(SCC(N)C(=O)OCC)C2=O)cc1 (stereo not drawn) | 14.1µM | n | n | n | n
SMILES | Sm TGR block | AmpC no deterg | AMA1-RON2 inh | AmpC inh detg | FMDV inh
O=C(Nc1nc(-c2ccc(S(=O)(=O)N3CCCCCC3)cc2)cs1)c1cccs1 | n | u | n | u | 10µM
O=C(O)CCc1ccc(-c2ccccc2)n1-c1ccc(C(=O)O)cc1 | 17.8µM | n | n | n | n
O=C(O)[C@H]1CCC(=O)N1Cc1ccco1 | n | n | n | n | n
COc1ccc(C(=O)N2c3nc(-c4ccco4)nn3C3(CCCCC3)[C@@H]3CCCC[C@@H]32)cc1OC | 11µM | x | x | n | n
Cc1ccc(/C=C/c2onc(C)c2S(=O)(=O)N2CCC(C(=O)Nc3ccc(OC(F)(F)F)cc3)CC2)cc1 | n | x | x | n | n
N#CCC(=N)N1CCN(c2ccccc2)CC1 | n | n | n | n | n
CN(C)c1ccc(/C=C2\SC(=O)N(CC(O)Cn3c4ccccc4c4ccccc43)C2=O)cc1 (stereo not drawn) | n | n | n | n | n
CCOC(=O)/C(=C\c1ccc(OC(F)F)cc1)C1=Nn2c(nnc2-c2ccc(Cl)cc2)SC1 | n | n | n | n | 13µM
COC(C#CCCN(C)C)(c1ccccc1)c1ccccc1 | 28.2µM | n | n | n | u
COc1ccc2c(c1)nc(SCC(=O)c1ccc(Br)s1)n2C | 31.6µM | n | n | n | x
CC(=O)OC1CCC2(C)C(=CC=C3C2CCC2(C)C3CCC2C(C)/C=C/C(C)C(C)C)C1(C)C (stereo not drawn) | x | x | x | x | n
Cc1oc(-c2ccccc2F)nc1CS(=O)CC(=O)N1CCC2(CC1)OCCO2 (stereo not drawn) | 28.2µM | n | n | n | n
Cc1ccc(Cl)cc1N1CCN(C(=O)CN2C(=O)CSc3c2c(C)nn3-c2ccccc2)CC1 | n | x | x | n | n
C#CCN(C[C@@H]1[C@@H](OC(=O)NC2CC2)[C@@H](OC(=O)NC2CC2)Cn2c(=O)n(CCCCCC)c(=O)n21)S(=O)(=O)c1ccc(C)cc1 | x | x | n | x | u
Cc1ccc(N2C(=O)CC(Sc3ncccc3C(=O)O)C2=O)cc1 (stereo not drawn) | n | n[2.29 µM] | n | n | n
COc1ccc(CNC(=O)c2cc(S(=O)(=O)N3CCCCC3)ccc2Cl)cc1OC | x | n | n | x | 14.1µM
Cc1cccc(C)c1NC(=O)COC(=O)c1c2c(nc3ccccc13)/C(=C\c1ccc3c(c1)OCO3)CCC2 | n | 28.2µM | n | n | n
CCCOc1ccc(N2C(=O)CC(N3CCN(c4nc5ccccc5s4)CC3)C2=O)cc1 (stereo not drawn) | 39.8µM | n | n | n | n
COc1cc(C2CC(=O)c3cnc(N4CCN(Cc5ccccc5)CC4)nc3C2)cc(OC)c1OC (stereo not drawn) | n | n | n | n | 16µM
Cc1nc(C)c(C(=O)C2=C(O)C(=O)N(CCN(C)C)C2c2ccco2)s1 (stereo not drawn) | n | n | n | n | n
Cn1nnnc1Sc1ncnc2scc(-c3cc4ccccc4o3)c12 | n | n | x | n | 18µM
COc1ccc(OCc2nnc(SCC(=O)NCc3ccco3)o2)cc1 | n | n | n | u | n
Cc1ccc(S(=O)(=O)N2CCN(Cc3ccccc3Cl)CC2)cc1 | n | x | x | n | n
Cn1nnnc1Sc1ncnc2scc(-c3ccsc3)c12 | x | n | x | x | 16µM
CN1OC[C@@H]2CN(Cc3ccccc3)[C@H](c3ccc(N4CCCCC4)cc3)C[C@@H]21 | x | x | u | x | n
SMILES | Sm TGR block | AmpC no deterg | AMA1-RON2 inh | AmpC inh detg | FMDV inh
COc1ccc(C(=O)/C=C/C(=O)N(CC(=O)NC2CCCCC2)Cc2ccccc2OC)c(O)c1 | 1µM | n | n | n | 7.94µM
CCC(c1nnnn1Cc1ccco1)N(CCN1CCOCC1)Cc1cc2cc(C)ccc2[nH]c1=O (stereo not drawn) | 45µM | n | n | n | n
CCOC(=O)C1CCN(C(=O)CS(=O)Cc2nc(-c3ccc(C)cc3)oc2C)CC1 (stereo not drawn) | 3.98µM | n | n | u | n
Clc1ccc(-c2noc3ncnc(N4CCCCC4)c23)cc1 | n | x | x | n | n
CC1CCN(C(=O)c2ccc(S(=O)(=O)Cc3ccccc3F)c([N+](=O)[O-])c2)CC1 | n | n | n | n | 20µM
COc1cc(O)oc1C=Nc1ccc(Cl)cc1Cl | 79µM | n | n | n | n
COc1ccc2[nH]c(C)c(C(=O)CN3CCOCC3)c2c1 | 44.7µM | n | n | n | n
O=C(CC1SC2=NCCN2C1=O)Nc1ccccc1 (stereo not drawn) | n | n | n | n | n
COc1ccc(C(=O)Nn2c(SCC(=O)NC3CCCCC3)nc3ccccc3c2=O)cc1 | n | n | n | n | 12.6µM
